Among the data in PubChem BioAssay (EPA / NIEHS) are outcome and AC50 values, retold here.

Active and inactive are the calls of the source. Rule for the calls: active = hit-call score of the fitted dose curve at least 0.9, where 1 is the maximum; inactive = score below 0.9.

Fatty acid synthase (Homo sapiens), sequence (P49327 whole entry, looked up): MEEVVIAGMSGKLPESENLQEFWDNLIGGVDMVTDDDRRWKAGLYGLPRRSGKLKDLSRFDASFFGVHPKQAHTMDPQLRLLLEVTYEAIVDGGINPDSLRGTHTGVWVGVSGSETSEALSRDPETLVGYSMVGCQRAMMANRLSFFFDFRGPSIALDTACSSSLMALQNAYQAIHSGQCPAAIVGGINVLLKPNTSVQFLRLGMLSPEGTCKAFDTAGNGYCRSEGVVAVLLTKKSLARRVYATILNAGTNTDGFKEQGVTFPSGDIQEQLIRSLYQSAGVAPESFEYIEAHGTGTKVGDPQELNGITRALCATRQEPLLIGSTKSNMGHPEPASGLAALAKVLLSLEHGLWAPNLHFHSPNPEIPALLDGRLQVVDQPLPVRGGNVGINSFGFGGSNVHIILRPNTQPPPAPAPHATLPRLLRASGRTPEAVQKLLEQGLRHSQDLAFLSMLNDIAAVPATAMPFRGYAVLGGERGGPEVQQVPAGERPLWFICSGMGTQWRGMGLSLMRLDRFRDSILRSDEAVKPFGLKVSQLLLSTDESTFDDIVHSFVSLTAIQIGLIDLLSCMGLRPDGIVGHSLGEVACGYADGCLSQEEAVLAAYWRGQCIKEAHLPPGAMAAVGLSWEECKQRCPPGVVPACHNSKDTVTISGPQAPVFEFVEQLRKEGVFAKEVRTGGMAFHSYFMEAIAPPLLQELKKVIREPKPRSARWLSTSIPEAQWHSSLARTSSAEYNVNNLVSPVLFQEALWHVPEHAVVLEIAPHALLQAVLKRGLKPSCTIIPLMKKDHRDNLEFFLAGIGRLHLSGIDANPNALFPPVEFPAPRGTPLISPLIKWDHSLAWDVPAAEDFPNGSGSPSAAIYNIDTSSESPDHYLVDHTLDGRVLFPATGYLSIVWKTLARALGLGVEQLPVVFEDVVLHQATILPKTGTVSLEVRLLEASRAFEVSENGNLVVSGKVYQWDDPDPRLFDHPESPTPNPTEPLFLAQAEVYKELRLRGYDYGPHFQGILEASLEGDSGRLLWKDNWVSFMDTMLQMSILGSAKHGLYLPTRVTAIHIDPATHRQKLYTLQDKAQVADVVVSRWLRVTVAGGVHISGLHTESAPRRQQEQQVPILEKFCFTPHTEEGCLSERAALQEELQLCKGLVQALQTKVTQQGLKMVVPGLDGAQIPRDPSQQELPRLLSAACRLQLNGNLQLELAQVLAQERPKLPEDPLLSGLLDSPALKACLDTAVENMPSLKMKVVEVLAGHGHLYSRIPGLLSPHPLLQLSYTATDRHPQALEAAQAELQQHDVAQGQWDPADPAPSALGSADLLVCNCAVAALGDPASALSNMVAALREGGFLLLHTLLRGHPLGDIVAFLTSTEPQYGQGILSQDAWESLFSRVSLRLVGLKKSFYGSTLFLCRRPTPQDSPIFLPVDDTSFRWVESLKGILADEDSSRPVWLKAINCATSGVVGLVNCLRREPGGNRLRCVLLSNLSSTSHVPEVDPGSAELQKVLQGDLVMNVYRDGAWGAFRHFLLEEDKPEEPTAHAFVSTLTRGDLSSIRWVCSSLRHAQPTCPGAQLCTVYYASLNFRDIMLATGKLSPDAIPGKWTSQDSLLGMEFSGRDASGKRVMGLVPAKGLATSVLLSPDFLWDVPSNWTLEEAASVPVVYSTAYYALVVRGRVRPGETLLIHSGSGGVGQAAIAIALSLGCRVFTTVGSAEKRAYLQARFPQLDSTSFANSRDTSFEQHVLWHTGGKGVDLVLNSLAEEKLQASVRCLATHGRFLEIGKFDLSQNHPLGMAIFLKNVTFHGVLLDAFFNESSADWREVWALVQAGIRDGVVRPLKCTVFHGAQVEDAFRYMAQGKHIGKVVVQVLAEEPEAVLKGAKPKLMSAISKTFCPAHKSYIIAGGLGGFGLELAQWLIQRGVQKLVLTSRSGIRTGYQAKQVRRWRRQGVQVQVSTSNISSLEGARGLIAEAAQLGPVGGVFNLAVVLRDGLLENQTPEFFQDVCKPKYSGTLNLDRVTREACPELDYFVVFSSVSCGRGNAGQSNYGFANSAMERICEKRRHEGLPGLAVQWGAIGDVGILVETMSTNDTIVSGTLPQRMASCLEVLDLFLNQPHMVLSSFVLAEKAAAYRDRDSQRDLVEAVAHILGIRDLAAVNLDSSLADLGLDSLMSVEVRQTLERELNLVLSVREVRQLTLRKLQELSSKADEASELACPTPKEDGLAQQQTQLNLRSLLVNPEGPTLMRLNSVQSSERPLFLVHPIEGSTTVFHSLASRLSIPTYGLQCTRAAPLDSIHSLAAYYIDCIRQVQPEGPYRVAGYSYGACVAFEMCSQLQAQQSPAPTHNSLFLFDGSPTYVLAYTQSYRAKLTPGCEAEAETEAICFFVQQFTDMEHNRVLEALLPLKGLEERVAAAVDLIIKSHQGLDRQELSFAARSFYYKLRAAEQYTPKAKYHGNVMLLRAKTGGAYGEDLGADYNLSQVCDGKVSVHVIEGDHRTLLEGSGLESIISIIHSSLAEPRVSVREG

Read-out in the first experiment: Tumor necrosis factor receptor superfamily member 6 (Homo sapiens) (UniProt P25445)
In words: LTEA_HepaRG_FAS: Life Technologies and Expression Analysis (LTEA) Assay for Fas cell surface death receptor (FAS) using HepaRG (AID 2283447). The following applies: mRNA level, 48 h; actives raise or lower the signal. A digest of the protocol: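 Differentiated HepaRG cells in serum-free induction medium were exposed 48 h to 8 half-log concentrations up to 100 uM in 0.5% DMSO, in duplicate. FAS mRNA was measured by qRT-PCR normalised to ACTB, GAPDH and POLR2A; bidirectional fit versus DMSO.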
In the case of `CCCCCCCCCC[N+](C)(C)[O-]`, the molecule was classed as inactive.

With `CCOCCOCCO`, the call was inactive.

As for `O=C1CCCCC1`, the result was inactive.

`COC(=O)CCCC(=O)OC`: the call was inactive.

`Nc1nc(=S)c2[nH]cnc2[nH]1`: the AC50 was 3.1 µM (active).

As to `Oc1ccc(O)cc1`, the molecule was classed as inactive.

In the case of `CC(C)c1cccc(C(C)C)c1NC(=O)NS(=O)(=O)c1cc(C(C)(C)O)co1`, the outcome was inactive.

In the case of `CCCCCCCCCCCCCCOS(=O)(=O)O`, the result was inactive.

As for `S=c1[nH]c2ccccc2s1`, the result was inactive.

As to `NC1CCCCC1`, the call was inactive.

On to `Cn1cnc2c1c(=O)[nH]c(=O)n2C`, for which the molecule was called inactive.

With `Cc1cc(SC2=C(O)C[C@@](CCc3ccc(N)cc3)(C(C)C)OC2=O)c(C(C)(C)C)cc1CO`, the result was inactive.

In the case of `CN(C)CCCN1c2ccccc2Sc2ccc(Cl)cc21`, the molecule was called inactive.

With `CC(=O)CC(c1ccccc1)c1c(O)c2ccccc2oc1=O` (stereo not given), the result was inactive.

On to `NC=O`, for which the result was inactive.

Regarding `CC(=O)S[C@H](C(=O)N[C@H]1Cc2ccccc2[C@H]2CCC[C@@H](C(=O)O)N2C1=O)C(C)C`, the result was inactive.

For the molecule `COc1ccc(C(=O)Nc2nc3ccccc3c(NCc3ccccc3)c2C#N)cc1`, the molecule was called inactive.

Regarding `CCCCC(CC)CO` (stereo not given), the call was inactive.

Regarding `CC(=O)OC1CC(C)OC(C)O1` (stereo not given), the outcome was inactive.

Regarding `C=CCc1ccc(OC)c(OC)c1`, the molecule was classed as inactive.

With `CCCCc1nc2cccnc2n1Cc1ccc(-c2ccccc2-c2nnn[nH]2)cc1`, the result was inactive.

On to `C=CCCCCCCCCCCCC`, for which the result was inactive.

On to `CCc1cc(C2=C(C(=O)O)N(c3ccccc3C(F)(F)F)S(=O)(=O)c3ccccc32)cc2c1OCO2`, for which the AC50 is 50 µM (active).

Regarding `CCCCCCCCCCCCCCCCO`, the molecule was called inactive.

`CCCC[C@H]1CN(CC2CCOCC2)C(=O)OC12CCN(C1(C)CCN(C(=O)c3c(C)ncnc3C)CC1)CC2`: the call was inactive.

As to `Nc1nc(Cl)nc2c1ncn2[C@H]1C[C@H](O)[C@@H](CO)O1`, the AC50 was 0.209 µM (active).

As to `O=C1OC(c2ccc(O)cc2)(c2ccc(O)cc2)c2ccccc21`, the result was inactive.

For `CC(C)COC(=O)CCCCC(=O)OCC(C)C`, the molecule was called inactive.

For `O=C1c2c(O)cccc2Cc2cccc(O)c21`, the result was inactive.

`CS(=O)(=O)c1ccc([C@@H](C[C@H]2CCC(=O)C2)C(=O)Nc2cnccn2)cc1Cl`: the AC50 is 24.4 µM (active).

Read-out in a further experiment: Fatty acid synthase (Homo sapiens) (UniProt P49327)
In words: LTEA_HepaRG_FASN: Life Technologies and Expression Analysis (LTEA) Assay for Fatty Acid Synthase (FASN) using HepaRG (AID 2283448). The following applies: mRNA level, 48 h; actives raise or lower the signal. In a few lines:
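Differentiated human HepaRG cells were exposed for 48 h in serum-free induction medium to eight half-log concentrations up to 100 uM in 0.5% DMSO, in duplicate. FASN mRNA was quantified by TaqMan qRT-PCR, normalized to ACTB/GAPDH/POLR2A, and fitted bidirectionally against DMSO.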
As to `CCCCCCCCCC[N+](C)(C)[O-]`, the molecule was classed as inactive.

`CCOCCOCCO`: the molecule was called inactive.

Consider `O=C1CCCCC1`, for which the call was inactive.

For the molecule `COC(=O)CCCC(=O)OC`, the call was inactive.

As for `Nc1nc(=S)c2[nH]cnc2[nH]1`, the AC50 is 9.16 µM (active).

Regarding `Oc1ccc(O)cc1`, the result was inactive.

`CC(C)c1cccc(C(C)C)c1NC(=O)NS(=O)(=O)c1cc(C(C)(C)O)co1`: the molecule was called inactive.

As to `CCCCCCCCCCCCCCOS(=O)(=O)O`, the result was inactive.

`S=c1[nH]c2ccccc2s1`: the result was inactive.

On to `NC1CCCCC1`, for which the molecule was classed as inactive.

For the molecule `Cn1cnc2c1c(=O)[nH]c(=O)n2C`, the molecule was classed as inactive.

As for `Cc1cc(SC2=C(O)C[C@@](CCc3ccc(N)cc3)(C(C)C)OC2=O)c(C(C)(C)C)cc1CO`, the molecule was classed as inactive.

Turning to `CN(C)CCCN1c2ccccc2Sc2ccc(Cl)cc21`, the AC50 was 12.5 µM (active).

For `CC(=O)CC(c1ccccc1)c1c(O)c2ccccc2oc1=O` (stereo not given), the AC50 was 13.4 µM (active).

Turning to `NC=O`, the call was inactive.

For `CC(=O)S[C@H](C(=O)N[C@H]1Cc2ccccc2[C@H]2CCC[C@@H](C(=O)O)N2C1=O)C(C)C`, the molecule was classed as inactive.

Take `COc1ccc(C(=O)Nc2nc3ccccc3c(NCc3ccccc3)c2C#N)cc1`: the concentration at half-maximal activity (AC50) was 10.3 µM (active).

For the molecule `CCCCC(CC)CO` (stereo not given), the molecule was called inactive.

Consider `CC(=O)OC1CC(C)OC(C)O1` (stereo not given), for which the result was inactive.

In the case of `C=CCc1ccc(OC)c(OC)c1`, the call was inactive.

Turning to `CCCCc1nc2cccnc2n1Cc1ccc(-c2ccccc2-c2nnn[nH]2)cc1`, the AC50 is 50 µM (active).

With `C=CCCCCCCCCCCCC`, the molecule was classed as inactive.

`CCc1cc(C2=C(C(=O)O)N(c3ccccc3C(F)(F)F)S(=O)(=O)c3ccccc32)cc2c1OCO2`: the call was inactive.

On to `CCCCCCCCCCCCCCCCO`, for which the outcome was inactive.

For the molecule `CCCC[C@H]1CN(CC2CCOCC2)C(=O)OC12CCN(C1(C)CCN(C(=O)c3c(C)ncnc3C)CC1)CC2`, the molecule was classed as inactive.

`Nc1nc(Cl)nc2c1ncn2[C@H]1C[C@H](O)[C@@H](CO)O1`: the AC50 is 1.59 µM (active).

Regarding `O=C1OC(c2ccc(O)cc2)(c2ccc(O)cc2)c2ccccc21`, the AC50 is 89.6 µM (active).

On to `CC(C)COC(=O)CCCCC(=O)OCC(C)C`, for which the call was inactive.

Take `O=C1c2c(O)cccc2Cc2cccc(O)c21`: the molecule was called inactive.

Regarding `CS(=O)(=O)c1ccc([C@@H](C[C@H]2CCC(=O)C2)C(=O)Nc2cnccn2)cc1Cl`, the result was inactive.
